The subject of experiment [1] is Human papillomavirus type 1a protein E7 (residues 44-93). The experiment can be described thus: small molecules binding HPV E7 44-93 – biochemical, small-molecule microarray, residues 44-93, 635 nm fluorescence, primary screen (AID 1108).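 Further: E7 fragment applied at 1 µg/mL in TBST for 1 h at 4 C; score combines spot fluorescence with its signal to noise ratio.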 The settings on record: fluorescence 635 nm, higher = more signal.
Experiment [2] in a line: hepatitis C replication reporter changes, two-sided – Huh7 cells, luciferase reporter, HCV replication inhibitor project, primary screen (AID 1109).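 Further: huh7 hepatoma cells harbouring a luciferase neomycin HCV replicon reporter; luciferase luminescence as measure of HCV replicon replication; test concentration not given here.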 The settings on record: Huh7 HCV replicon luciferase reporter, 48 h; higher = more signal.
In experiment [3] the target is Left-right determination factor 2 (Homo sapiens) (UniProt O00292). Put plainly: small molecules binding LEFTY2 protein – biochemical, small-molecule microarray, 635 nm fluorescence scan, primary screen (AID 1110). Particulars: higher = more signal.
Experiment [4] concerns the target Calmodulin-1 (Homo sapiens) (UniProt P0DP23). Put plainly: small molecules binding calmodulin-1 with EGTA – biochemical, small-molecule microarray, Cy5-labelled CALM1, profiling panel (AID 1111).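 Further: labelled calmodulin applied in Tris saline Tween buffer holding calcium plus EGTA and DTT.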 Particulars: Cy5-CALM1 binding fluorescence, higher = more signal.
For experiment [5] the target is unchanged. Put plainly: small molecules binding Ca-loaded calmodulin-1 – biochemical, small-molecule microarray, Cy5-labelled CALM1, plus calcium, artefact control for SMM control-protein annotation, profiling panel (AID 1112).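 Further: score merges spot fluorescence with signal to noise from triplicate slides.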 Particulars: Cy5-CALM1 binding fluorescence, higher = more signal.
Experiment [6] is described as follows: probe aWnt5a binding to arrayed compounds – biochemical, biotinylated probe, 635/667 nm fluorescence, primary screen (AID 1113).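 Further: score merges 667 nm fluorescence intensity with signal-to-noise per printed feature.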 The settings on record: small-molecule microarray, higher = more signal.
The nature of experiment [7]: probe aShh binding to arrayed compounds – biochemical, biotinylated probe, 635/667 nm fluorescence, primary screen (AID 1114).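 Further: probe is biotin-labelled aShh protein from a stem cell growth factor screen; measures binding of labelled protein to compounds printed on the slide; score merges feature fluorescence at 667 nm with signal-to-noise.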 The settings on record: small-molecule microarray, higher = more signal.
Experiment [8] is described as follows: probe aNog binding to arrayed compounds – biochemical, biotinylated probe, 635/667 nm fluorescence, primary screen (AID 1115).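 Further: probe is biotinylated aNog protein used at 0.15 µg/mL for 1 h at 4 C; z-score combines 667 nm fluorescence of each spot with its signal to noise.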 The settings on record: small-molecule microarray, higher = more signal.
The target of experiment [9] is Torsin-1A-interacting protein 1 (Homo sapiens) (UniProt Q5JTV8). Put plainly: compound microarray binding of lysate hLAP1 – cell lysate, small-molecule microarray, COS7 lysate, 635/667 nm fluorescence, primary screen (AID 1116). Particulars: 635 nm fluorescence, higher = more signal.
For experiment [10], the target named is Alpha-bungarotoxin (Bungarus multicinctus) (UniProt P60615). The experiment can be described thus: compounds binding labelled alpha-BTX control protein – biochemical, small-molecule microarray, Alexa647 label, 635/667 nm fluorescence, artefact control for SMM control protein annotation, profiling panel (AID 1117). Particulars: alpha-BTX-A647 binding fluorescence, higher = more signal.

A further experiment deals with Albumin (Bos taurus) (UniProt P02769). The experiment can be described thus: compounds binding labelled BSA control protein – biochemical, small-molecule microarray, Alexa647 label, 635/667 nm fluorescence, artefact control for SMM control protein annotation, profiling panel (AID 1118).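 Further: score merges 667 nm emission intensity and signal-to-noise per printed compound spot.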 The settings on record: BSA-A647 binding, fluorescence 635 nm, higher = more signal.

Experiment [11] in a line: probe aXIP binding to arrayed compounds – biochemical, NeuroSMM set, 635/667 nm fluorescence, primary screen (AID 1119).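 Further: probe is the protein aXip251-270 applied at 1 µg/mL to compound-printed slides; binding of probe to printed compounds measured as 667 nm fluorescence plus signal to noise.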 The settings on record: small-molecule microarray, higher = more signal, called active from +8 up or from −8 down.
Experiment [12] is described as follows: probe aNOTCH3 binding on compound microarray – biochemical, small-molecule microarray, 635/667 nm fluorescence, primary screen (AID 1120).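 Further: probe is a biotin-tagged antibody raised against NOTCH3 rather than NOTCH3 protein; score merges spot fluorescence near 667 nm with spot signal to noise.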 The settings on record: higher = more signal.
A short description of experiment [13]: probe aNOTCH2 binding on compound microarray – biochemical, small-molecule microarray, 635/667 nm fluorescence, primary screen (AID 1121).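 Further: score merges feature fluorescence read at 667 nm with its signal to noise.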 The settings on record: higher = more signal.
Experiment [14] concerns the target Carbonic anhydrase 2 (Homo sapiens) (UniProt P00918). Put plainly: compounds binding carbonic anhydrase 2 – biochemical, small-molecule microarray, Alexa647-labelled CAII, profiling panel (AID 1122). The settings on record: CAII-A647 binding fluorescence, higher = more signal.
A short description of experiment [15]: COS7 lysate on small-molecule microarray, probe aHis, 635 nm (AID 1123).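 Further: z-score combines 667nm fluorescence intensity with signal-to-noise per printed compound spot.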 Particulars: COS7 cell lysate, fluorescence, higher = more signal.
Experiment [16] in a line: probe aLAP1 signal on lysate-treated microarray – cell lysate, small-molecule microarray, COS7 lysate, primary screen (AID 1124).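 Further: lysate comes from COS7 cells expressing LAP1 and is applied at 0.3 µg/mL; score merges spot fluorescence near 667 nm with signal-to-noise over triplicate slides.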 Particulars: probe aLAP1, fluorescence, higher = more signal.
The subject of another experiment is Sam68 (KHDRBS1). The experiment can be described thus: compounds binding KHDRBS1 protein – biochemical, small-molecule microarray, 635 nm fluorescence, primary screen (AID 1125).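 Further: score merges 667 nm channel intensity with signal to noise over triplicate slides.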 Particulars: higher = more signal.
The subject of experiment [17] is Chordin-like protein 2 (CHRDL2). The experiment can be described thus: compounds binding chordin-like 2 – biochemical, small-molecule microarray, 635 nm fluorescence, primary screen (AID 1126).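 Further: printed compound slides probed with Chrdl2 protein at 4 µg/mL for 1 h at 4 C; score merges 667 nm emission intensity with signal to noise over three replicate slides.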 The settings on record: fluorescence 635 nm, higher = more signal.
The target of experiment [18] is Concanavalin-A (Canavalia ensiformis) (UniProt P02866). The experiment can be described thus: compounds binding concanavalin A lectin – biochemical, small-molecule microarray, Alexa647 label, 635 nm, artefact control for SMM control protein annotation, primary screen (AID 1127).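 Further: z combines 667 nm emission intensity with signal-to-noise across three replicate slides.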 Particulars: ConA-A647 binding fluorescence, higher = more signal.

Activity calls are given as the source filed them.

Left-right determination factor 2 (Homo sapiens), sequence (O00292 whole entry, looked up): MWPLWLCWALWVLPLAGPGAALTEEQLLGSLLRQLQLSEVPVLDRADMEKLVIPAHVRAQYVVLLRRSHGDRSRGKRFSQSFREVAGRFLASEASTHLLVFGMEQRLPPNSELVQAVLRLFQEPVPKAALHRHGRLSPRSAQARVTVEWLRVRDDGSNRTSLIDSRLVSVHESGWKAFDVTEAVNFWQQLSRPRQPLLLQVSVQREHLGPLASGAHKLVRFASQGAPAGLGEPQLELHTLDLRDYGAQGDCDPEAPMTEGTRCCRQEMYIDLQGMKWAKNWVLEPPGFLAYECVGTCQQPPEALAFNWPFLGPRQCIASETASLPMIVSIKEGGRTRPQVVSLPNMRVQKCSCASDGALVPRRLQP
Concanavalin-A (Canavalia ensiformis), sequence (P02866 whole entry, looked up): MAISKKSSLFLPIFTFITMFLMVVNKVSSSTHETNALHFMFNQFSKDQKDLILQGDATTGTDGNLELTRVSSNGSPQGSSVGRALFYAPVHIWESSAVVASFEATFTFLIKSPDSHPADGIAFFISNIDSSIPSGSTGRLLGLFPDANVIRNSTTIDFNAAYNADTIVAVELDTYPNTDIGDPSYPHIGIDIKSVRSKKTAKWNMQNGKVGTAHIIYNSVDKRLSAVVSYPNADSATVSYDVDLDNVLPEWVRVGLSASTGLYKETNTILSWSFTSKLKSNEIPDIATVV
Albumin (Bos taurus), sequence (P02769 whole entry, looked up): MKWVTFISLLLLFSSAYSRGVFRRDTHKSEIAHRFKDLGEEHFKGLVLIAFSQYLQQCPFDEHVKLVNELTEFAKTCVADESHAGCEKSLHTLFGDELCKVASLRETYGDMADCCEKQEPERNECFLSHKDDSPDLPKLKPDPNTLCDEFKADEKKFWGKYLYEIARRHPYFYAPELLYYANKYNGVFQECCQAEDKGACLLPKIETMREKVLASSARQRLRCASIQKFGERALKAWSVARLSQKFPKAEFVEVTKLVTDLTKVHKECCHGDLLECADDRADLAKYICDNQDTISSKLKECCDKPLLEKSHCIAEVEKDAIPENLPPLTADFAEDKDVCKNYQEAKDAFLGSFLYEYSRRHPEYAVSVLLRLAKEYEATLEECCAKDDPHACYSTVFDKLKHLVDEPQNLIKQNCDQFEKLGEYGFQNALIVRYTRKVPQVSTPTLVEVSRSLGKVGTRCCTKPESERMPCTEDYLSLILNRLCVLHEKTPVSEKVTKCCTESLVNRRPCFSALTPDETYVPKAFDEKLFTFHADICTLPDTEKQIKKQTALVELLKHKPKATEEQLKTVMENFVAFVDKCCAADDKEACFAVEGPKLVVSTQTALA
Alpha-bungarotoxin (Bungarus multicinctus), sequence (P60615 whole entry, looked up): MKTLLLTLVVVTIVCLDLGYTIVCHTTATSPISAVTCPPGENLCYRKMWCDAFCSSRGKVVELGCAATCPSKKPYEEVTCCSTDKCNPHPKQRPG
Torsin-1A-interacting protein 1 (Homo sapiens), sequence (Q5JTV8 whole entry, looked up): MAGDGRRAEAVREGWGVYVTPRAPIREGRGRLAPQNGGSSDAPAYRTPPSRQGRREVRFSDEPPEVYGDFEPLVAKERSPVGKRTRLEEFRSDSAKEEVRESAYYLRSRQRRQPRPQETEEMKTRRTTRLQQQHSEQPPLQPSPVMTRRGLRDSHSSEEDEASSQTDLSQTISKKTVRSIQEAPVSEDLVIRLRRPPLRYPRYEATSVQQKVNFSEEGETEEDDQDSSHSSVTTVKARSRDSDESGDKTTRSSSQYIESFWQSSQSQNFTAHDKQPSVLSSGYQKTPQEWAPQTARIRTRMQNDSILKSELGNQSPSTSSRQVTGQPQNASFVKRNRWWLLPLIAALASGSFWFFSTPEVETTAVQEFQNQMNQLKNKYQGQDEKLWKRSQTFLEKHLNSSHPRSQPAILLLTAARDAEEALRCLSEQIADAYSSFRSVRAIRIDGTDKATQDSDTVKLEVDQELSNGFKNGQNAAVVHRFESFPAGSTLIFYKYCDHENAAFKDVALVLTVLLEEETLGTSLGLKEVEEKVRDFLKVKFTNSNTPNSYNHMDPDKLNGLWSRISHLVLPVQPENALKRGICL

As to `C=C(COC)/C(=C/C[C@@H](OC(C)=O)c1ccc(OCCO)cc1)c1cc(C(=O)OC)ccc1OC`, the composite z-score is 1.35 in [1]; 0.417 in experiment [3]; -0.107 in experiment [4]; -0.878 in experiment [5]; 0.0618 in experiment [6]; 0.23 in [7]. In addition, the composite z-score in [8] is -0.354; in experiment [9], 0.864; in experiment [10], 0.472; with Albumin (Bos taurus), 0.616; in experiment [12] it was 0.0873; in experiment [13], -0.118. In addition, the composite z-score in [14] was 0.591; in [15], 0.669; in experiment [16], -0.413; in the experiment on Sam68 (KHDRBS1) it was 1.27; in experiment [17], 0.784; in experiment [18], 0.699. In experiment [2], this compound returned a z-score of -1.51. The composite Z-score in [11] is -0.064 (inactive).

With `COC(=O)[C@@]1(Cc2ccccc2)[C@H]2c3cc(C(=O)N(C)C)n(CCSCCO)c3C[C@H]2CN1C(=O)c1ccccc1`, the composite z-score in experiment [1] is 0.933; in experiment [3], -0.654; in [4], 1.26; in experiment [5], 0.786; in experiment [6], 0.117; in [7], 0.383. Further, the composite z-score is 1.66 in experiment [8]; 0.0664 in experiment [9]; 0.317 in experiment [10]; 0.569 in the experiment with Albumin (Bos taurus); 0.0893 in experiment [12]; 0.0577 in [13]. In addition, the composite z-score is 0.801 in experiment [14]; 2.26 in [15]; -0.154 in experiment [16]; 0.555 in the experiment with Sam68 (KHDRBS1); -0.25 in experiment [17]; 0.523 in experiment [18]. In addition, the z-score in [2] was -1.34. For the same compound, the composite Z-score in experiment [11] was 0.376 (inactive).

With `CCOC(=O)C=Cc1cc([N+](=O)[O-])ccc1O`, the composite z-score in experiment [1] was 0.0311; in [3] it was -0.609; in experiment [4], -0.211; in [5] it was -0.5; in [6], -0.124; in experiment [7] it was 0.173. In addition, the composite z-score in experiment [8] was -0.377; in experiment [9], 0.106; in [10] it was -0.234; in the experiment with Albumin (Bos taurus), -0.307; in experiment [12], 0.0209; in [13], -0.0162. The composite z-score in [14] is 0.802; in [15] it was 0.751; in experiment [16], 0.422; in the experiment on Sam68 (KHDRBS1), 0.471; in [17] it was -1.26; in experiment [18], -0.0123. This compound displayed a z-score in experiment [2] of -1.47. The composite Z-score in experiment [11] is -0.26 (inactive).

On to `CC(C)N1C(=O)[C@@]2(Cc3ccccc31)c1ccccc1C(=O)N(C1CCCCC1)[C@H]2c1ccc(CO)cc1`, for which the composite z-score in [1] is 0.683; in experiment [3], 0.0232; in experiment [4], -0.435; in experiment [5], -0.56; in [6], -0.063; in experiment [7] it was -0.195. In addition, the composite z-score in experiment [8] is -0.399; in experiment [9], 0.103; in experiment [10], 0.284; with Albumin (Bos taurus), -0.352; in experiment [12] it was 0.0196; in [13], -0.174. In addition, the composite z-score in [14] was found to be 0.156; in [15], 1.59; in experiment [16] it was 0.779; in the experiment with Sam68 (KHDRBS1) it was 0.819; in experiment [17] it was 0.78; in experiment [18] it was 0.842. Also, the z-score in [2] is -1.26. Besides, in experiment [11], the composite Z-score is -0.0662 (inactive).

As for `C=C(COC)/C(=C/C[C@H](OC(=O)c1ccncc1)c1ccc(OCCO)cc1)c1cnc2ccccc2c1`, the composite z-score in experiment [1] is 1.46; in experiment [3], 1.07; in experiment [4], 0.447; in [5] it was -0.669; in [6], 0.0328; in experiment [7], 0.171. In addition, the composite z-score in experiment [8] was -0.456; in experiment [9], 0.78; in experiment [10], 2.8; with Albumin (Bos taurus) it was 0.808; in experiment [12] it was 0.227; in experiment [13] it was -0.0389. The composite z-score in [14] stood at 0.86; in [15] it was 1.46; in experiment [16] it was 0.334; with Sam68 (KHDRBS1) it was 1.29; in experiment [17] it was 1.26; in [18] it was 1.17. The z-score in experiment [2] is -1.63. Moreover, in experiment [11], the composite Z-score is 0.914 (inactive).

Take `COc1ccc(CCNC(=O)[C@@]2(C)c3ccccc3C(=O)N(Cc3cc(F)cc(C(F)(F)F)c3)[C@H]2c2ccc(CO)cc2)cc1`: the composite z-score in [1] is 0.0404; in experiment [3], -0.454; in experiment [4], 0.123; in experiment [5], -0.183; in [6], -0.0944; in experiment [7], -0.0849. For the same compound, the composite z-score in experiment [8] was 0.549; in experiment [9], -0.152; in experiment [10], -0.838; with Albumin (Bos taurus), -0.825; in [12], -0.189; in experiment [13] it was -0.054. Moreover, the composite z-score was 0.726 in experiment [14]; 1.71 in experiment [15]; 0.54 in experiment [16]; -0.342 with Sam68 (KHDRBS1); 0.126 in [17]; -0.307 in [18]. The compound further came in with a z-score in experiment [2] of -0.928. Also, in experiment [11], the composite Z-score is 0.633 (inactive).

The record behind these values is PubChem BioAssay.
